# From ChEMBL document CHEMBL3988442, “University of Dundee, Small-Polar-MMV Screening Library” (2021)
# Among all 48,000 compounds or so, about 13,000 (27%) showed an effect of 50% or more. The list shows a part of the results.
# Tested on: Wolbachia pipientis
# Test: Anti-Wolbachia Cell-Based Screen
# Format: functional
# Design: scale not given: in the data most compounds retested in dose-response had high values
# Details: 5 µM
row,SMILES,Percent Effect [%]
1,Cc1cccc(N2CC3(CCN(c4nncs4)C3)CC2=O)c1 (configuration not stated),106.3
2,COc1cccc(N2Cc3nc(=O)[nH]n3C2=O)c1,-15.51
3,COCCn1ccnc1CN1CCc2[nH]cnc2C1c1cccc(O)c1 (configuration not stated),85.01
4,Cc1cnn(CC2CCCCN2C(=O)c2ccc3[nH]c(=O)[nH]c3c2)c1 (configuration not stated),108.3
5,CCCc1nn(Cc2csc(C(C)C)n2)c(=O)o1,-6.237
6,CNc1cc(N2CCCC2CNCc2ccc(Cl)o2)ncn1 (configuration not stated),6.692
7,Cc1cc(F)c2c(c1)CCCN2C(=O)c1cncc(Br)c1,14.39
8,CCC(CO)N(Cc1cccs1)C(=O)Cc1ccc(O)cc1 (configuration not stated),12.13
9,CCc1nnc2n1CCN(Cc1csc(-c3ccc(C)o3)n1)C2,-1.199
10,Cc1cc(NC(=O)c2nc(N3CCCC3)ncc2Cl)ccc1Br,7.259
11,COc1ccc(C(=O)N2CCO[C@H]3[C@H](OCC4CC4)CC[C@@H]32)cc1F,-4.788
12,NC(=O)C1CCN(C(=O)c2ccccc2OCc2ccncc2)CC1,-0.6716
13,Cn1nc(CC(C)(C)C)cc1NC(=O)c1ccc(CNC(N)=O)cc1,-16.73
14,Cc1ccc(CN(C)C(=O)C(C)n2cncn2)o1 (configuration not stated),-9.156
15,CC(=O)N1CCN(c2ccccc2CNc2cc(F)cc(F)c2)CC1,2.493
16,CN(C)Cc1ccnc(C2CN(CCCc3ccccc3)CCO2)n1 (configuration not stated),114
17,O[C@@H]1CN(c2nc3ccccc3o2)CC[C@H]1c1ccc2c(c1)OCO2,107.9
18,COc1ccc(F)cc1Cn1nc(C(N)=O)ccc1=O,1.725
19,Cc1nn(C)c2c(N3CCN(C(=O)c4ccccc4)CC3)ncnc12,3.277
20,CNC(=O)c1csc(-c2ccoc2)n1,6.478
21,CCc1ccc(CNC2(c3ccc(F)cc3)CCOCC2)o1,6.225
22,CC(=O)c1cc(CC(=O)NCc2ccsc2)cs1,-1.009
23,COc1cccc(OC)c1OCCN1C(=O)CCNC1=O,70.56

row,SMILES,Percent Effect [%]
1,NC(=O)c1ccc(-n2ccnc2C2CC2)cc1N1CCCC1,30.18
2,Cc1nn(C)c(C)c1CNCc1cccnc1N1CCOCC1,117.5
3,O=C(c1cccs1)N1CC(C(=O)N2CCCC2)C2(CCOCC2)C1 (configuration not stated),-9.07
4,O=C(NC1CC1)[C@H]1C[C@H]2OCC[C@H]2N(CC2CC2)C1.O=C(O)C(F)(F)F,-11.18
5,CC(=O)N1N=C(Cc2ccccc2)OC1C(=O)NCC(C)C (configuration not stated),119.9
6,c1cnnc(N2CCCC2CNCc2nc(C3CC3)no2)c1 (configuration not stated),6.175
7,COCCN(Cc1ccccc1Cl)c1nc(CCN)nc2ccccc12,116.2
8,NC(=O)N1CC[C@H]2CO[C@H](CNC(=O)c3ccnnc3)[C@H]2C1,-2.645
9,Fc1ccc(C(CNc2ccncn2)N2CCCCC2)cc1 (configuration not stated),113.6
10,CCOc1cccc(CNC(=O)C(C)(C)C#N)c1OC(F)F,-15.69
11,Cc1cc(CN2CCc3nc(C(C)C)nc(O)c3CC2)c(C)s1,120.7
12,CC(C)(C)NC(=O)c1cnc2n1CCCC2,-4.757
13,O=C1CC(NS(=O)(=O)c2cccc(F)c2)CN1 (configuration not stated),126.5
14,Cn1cc(CN2CCCC(CCc3ccc(F)cc3F)C2)cn1 (configuration not stated),13.59
15,c1cc(-c2c[nH]c([C@@H]3COCCN3Cc3csnn3)n2)ccn1,7.154
16,CCc1cc(N2CCC(NCCSc3nnnn3C)CC2)nc(C)n1,4.673
17,CN(Cc1nc(-c2ccco2)no1)C1CCCN(c2cccnn2)C1 (configuration not stated),4.985
18,CN(C)C(=O)NC1COC2(CCN(S(=O)(=O)c3ccccc3)CC2)C1 (configuration not stated),5.169
19,Cc1nc2c(c(N(C)Cc3ccccc3-n3cccn3)n1)CCNCC2,14.94
20,CCCNC(=O)NCc1cccnc1OC,1.177
21,Cc1ccc(C(=O)N2CCCS2(=O)=O)cc1Cl,-5.646
22,CS(=O)(=O)CCN1CC(c2ccccc2)(c2ccccc2)CCC1=O,-17.1
23,O=C(CC1CCCC1)N1CCCC(c2n[nH]c3nccnc23)C1 (configuration not stated),-9.091

row,SMILES,Percent Effect [%]
1,O=C(O)C(F)(F)F.O=C(c1ccco1)N1CCCC2(CN(Cc3ccc(F)cc3)CCO2)C1 (configuration not stated),-3.961
2,CC(C(=O)Nc1ccc(C#N)cc1)N1CCc2ccccc21 (configuration not stated),-0.338
3,CC(=O)Nc1nc(CN2CCCC2Cn2cncn2)cs1 (configuration not stated),-0.3919
4,Cn1cnnc1C1CCCN(C(=O)NCCn2ccnc2)C1 (configuration not stated),89.71
5,COc1ccccc1CNC(=O)C1=NN(c2ccc(C)cc2)C(=O)CN1,1.348
6,NCC(=O)N1CCCCC1c1ccc(F)cc1 (configuration not stated),-11.61
7,O=C(NC1CC1)N1CCOC2(CCCN(c3cccc(F)c3)C2)C1 (configuration not stated),-2.504
8,Cc1nc2ccc(C(=O)N(CCC#N)CCC#N)cc2nc1C,-2.079
9,Cn1nc(Cn2ccnc2)c2c1CN(c1ncccn1)C2.O=C(O)C(F)(F)F,-4.507
10,CC1(C)O[C@@](C)([C@H]2CC3(CCN(c4cnccn4)CC3)CO2)CC[C@@H]1O,106.3
11,Cc1cnc2c(C(=O)N(C)Cc3cc(C4CC4)[nH]n3)cnn2c1,88.43
12,CCC(CC)(CNC(=O)c1cccn1Cc1cccnc1)N(C)C,-9.831
13,Cc1ncc(CN(C)C2CCCN(c3cccnn3)C2)s1 (configuration not stated),87.88
14,NC(=O)c1sc2ccccc2c1C1CCN(S(=O)(=O)N2CCOCC2)C1 (configuration not stated),162.8
15,CC(C)NC(=O)NC(C)c1ccc(-c2ccncc2)cc1 (configuration not stated),-5.821
16,CNC(=O)c1cc2c(nc1N(C)C)CCN(S(=O)(=O)N(C)C)CC2.O=C(O)C(F)(F)F,-4.998
17,NC(=O)C1CN(C(=O)Nc2ccccc2SC(F)(F)F)CCO1 (configuration not stated),-3.203
18,O=C(CC1CC1)N1CC[C@H]2OCC[C@@]2(COc2ncccc2F)C1.O=C(O)C(F)(F)F,5.049
19,Cc1noc(C)c1CN(C)C(=O)c1n[nH]c(N)c1-c1ccccc1,103.1
20,CCc1sc(-c2nnc(CNCCn3cccn3)o2)cc1C,-1.143
21,Cc1ccc(C)c(C(NC(=O)C(C)(C)C)c2cccnc2)c1 (configuration not stated),4.189
